This passage reports inhibition results from ChEMBL document CHEMBL1961873, “Compounds: GSK PKIS; Assays: Nanosyn kinase panel” (2012).

Molecules are shown by their SMILES.

For one test, the target named is Protein kinase C beta type (Homo sapiens) (UniProt P05771). The following applies: at 1 µM.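 Also: mean inhibition value, enzyme form tested was the PKC-beta1 splice variant.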
Chain of Protein kinase C beta type (Homo sapiens) (P05771 2-671 limits assumed): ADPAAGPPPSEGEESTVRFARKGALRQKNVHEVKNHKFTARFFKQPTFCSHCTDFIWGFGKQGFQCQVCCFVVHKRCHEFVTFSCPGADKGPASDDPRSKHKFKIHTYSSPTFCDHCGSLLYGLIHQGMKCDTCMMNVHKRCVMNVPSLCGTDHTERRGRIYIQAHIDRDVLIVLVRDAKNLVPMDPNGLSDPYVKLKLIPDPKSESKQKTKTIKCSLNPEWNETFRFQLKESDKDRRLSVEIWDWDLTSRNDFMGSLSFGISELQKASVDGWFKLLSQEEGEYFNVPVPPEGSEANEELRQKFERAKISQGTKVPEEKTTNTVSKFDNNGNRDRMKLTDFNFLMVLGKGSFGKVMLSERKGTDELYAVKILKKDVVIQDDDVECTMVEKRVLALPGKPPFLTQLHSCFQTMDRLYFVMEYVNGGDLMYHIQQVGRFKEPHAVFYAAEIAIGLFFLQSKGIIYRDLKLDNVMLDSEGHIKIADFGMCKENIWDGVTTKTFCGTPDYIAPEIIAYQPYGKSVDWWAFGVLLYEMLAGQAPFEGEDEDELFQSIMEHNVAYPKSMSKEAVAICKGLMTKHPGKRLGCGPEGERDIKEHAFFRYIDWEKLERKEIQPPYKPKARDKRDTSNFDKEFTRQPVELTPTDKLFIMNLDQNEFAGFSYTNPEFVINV
Broadly, the inhibition is the drop in the measured response relative to a control, in per cent. Turning to `C[C@@H](Oc1cc(-n2cnc3ccc(OCC4CCN(C)CC4)cc32)sc1C(N)=O)c1ccccc1Cl`, the inhibition came to 3.67%.
The same measure, in the same setting: the value for `CCc1cccc(CC)c1/C=C/c1cncc(C(=O)NC)c1` was 0.32%; that for `CS(=O)(=O)CCNCc1cc(-c2cc3c(Nc4ccc(OCc5cccc(F)c5)c(Cl)c4)ncnc3s2)cs1` was 1.19%; that for `Cc1nnc(-c2ccc(C)c(-c3ccc(C(=O)NCc4ccc(Cl)cc4)cc3)c2)o1` was 0.84%.
Same read-out and setting: with `CN1CCN(CCCNc2nc3ccc(Oc4ccc(NC(=O)Nc5cc(C(F)(F)F)ccc5F)cc4)cc3[nH]2)CC1` the figure was 1.42%; with `NS(=O)(=O)c1ccc(N/N=C2\C(=O)Nc3ccc(-c4cnco4)cc32)cc1`, 0.36%; with `Fc1ccc(-c2ncn(C3CCNCC3)c2-c2ccnc(Oc3ccc4c(c3)OCO4)n2)cc1`, 8.79%.
Still for that read-out and setting: with `COc1ccc(C2=C(N3CCc4ccccc43)C(=O)NC2=O)cc1` the figure was 2.88%.
For the compound `O=C1Nc2ccc(I)cc2C1=Cc1cc(Br)c(O)c(Br)c1`, the inhibition came out at 1.41%.
Same read-out and setting: the value for `Fc1ccc(-c2ncn(CCCN3CCOCC3)c2-c2ccncc2)cc1` was -0.8%.
In the case of `CN(C)CCCNc1nccc(-c2c(-c3ccc(F)cc3)nn3cc(C(F)(F)F)ccc23)n1`, the inhibition came to 0.97%.
Still for that read-out and setting: the value for `COc1cccc(/C=N/Nc2ncnc3c2cnn3-c2cccc(OC)c2)c1` was 0.85%; that for `O=C1Nc2ccccc2/C1=C/Nc1ccc(-n2cncn2)cc1` was 2.25%.
The same measure, in the same setting: with `COc1cc2ncn(-c3cc(OCc4cccs4)c(C(N)=O)s3)c2cc1OC` the figure was 8.77%; with `Fc1ccc(-c2nc3n(c2-c2ccncc2)CCS3)cc1`, 9.28%.
The same measure, in the same setting: with `O=C1NC(=O)C(c2cccc(Cl)c2)=C1Nc1ccc(Cl)c(C(=O)O)c1` the figure was 1.11%; with `Fc1ccc(-c2ncn(C3CCNCC3)c2-c2ccnc(Oc3ccc(Oc4ccccc4)cc3)n2)cc1`, 11.2%; with `COc1ccc(-c2ccc3c(NC(=O)C4CC4)n[nH]c3n2)cc1`, 1.54%.
Consider `CN(c1ccc(NC(=O)Nc2c(Cl)cccc2Cl)cc1)c1ccnc(Nc2cccc(CS(C)(=O)=O)c2)n1`, for which the inhibition was 1.35%.
The same measure, in the same setting: with `Fc1ccc(-c2ncn(C3CCNCC3)c2-c2ccnc(Oc3ccc(F)c(F)c3)n2)cc1` the figure was 3.21%; with `Cc1ccc(NC(=O)c2ccoc2)cc1-c1ccc(C(=O)NCC2CC2)cc1`, 1.76%.
On the same count and under the same terms, with `NCc1ccc(-n2c(-c3nonc3N)nc3cnccc32)cc1` the figure was 64.5%.
The same measure, in the same setting: with `NC(=O)c1ccc(Oc2nccc(-c3c(-c4ccc(F)cc4)ncn3C3CCNCC3)n2)cc1` the figure was 5.96%.
Take `CCc1nccc2c1nc(-c1nonc1N)n2CC`: the inhibition came out at 20%.
Still for that read-out and setting: the value for `CCC(=O)Nc1ccc(C)c(-c2ccc(C(=O)NCC3CC3)cc2)c1` was -0.89%; that for `CN(C)CCOc1ccc(-c2cc(-c3ccc4c(c3)CCC4=NO)c(-c3ccncc3)o2)cc1` was 4.4%; that for `Nc1nccc(-c2c(-c3ccc(F)cc3)ncn2C2CCC(O)CC2)n1` (stereo not drawn) was 20.3%.
With `COc1ccc2cc(-c3c(-c4ccncc4)nc(-c4ccc([S+](C)[O-])cc4C)n3C)ccc2c1` (stereo not drawn), the inhibition is 13%.
Still for that read-out and setting: the value for `CCS(=O)(=O)c1ccc(OC)c(Nc2ncc(-c3cccc(-c4ccccc4F)c3)o2)c1` was 0.3%; that for `NS(=O)(=O)c1ccc(Nc2cc(-c3ccc(O)c(F)c3)n[nH]2)cc1` was 0.79%.
On the same count and under the same terms, with `O=C(Nc1n[nH]c2cc(-c3cc(F)ccc3F)ccc12)C1CC1` the figure was 2.04%.
As for `NS(=O)(=O)c1ccc(N/N=C2\C(=O)Nc3ccc(C(=O)NCCCn4ccnc4)cc32)cc1`, the inhibition worked out at 3.15%.
Still for that read-out and setting: with `CCN(CC)Cc1ccc(Nc2nccc(-c3cnn4ncccc34)n2)cc1` the figure was -5.55%.
Same read-out and setting: the value for `COc1ccc2ncn(-c3cc(O[C@H](C)c4ccccc4Cl)c(C(N)=O)s3)c2c1` was 2.58%.

The next test deals with Protein kinase C eta type (Homo sapiens) (UniProt P24723). The following applies: at 0.1 µM.
Chain of Protein kinase C eta type (Homo sapiens) (P24723 whole entry): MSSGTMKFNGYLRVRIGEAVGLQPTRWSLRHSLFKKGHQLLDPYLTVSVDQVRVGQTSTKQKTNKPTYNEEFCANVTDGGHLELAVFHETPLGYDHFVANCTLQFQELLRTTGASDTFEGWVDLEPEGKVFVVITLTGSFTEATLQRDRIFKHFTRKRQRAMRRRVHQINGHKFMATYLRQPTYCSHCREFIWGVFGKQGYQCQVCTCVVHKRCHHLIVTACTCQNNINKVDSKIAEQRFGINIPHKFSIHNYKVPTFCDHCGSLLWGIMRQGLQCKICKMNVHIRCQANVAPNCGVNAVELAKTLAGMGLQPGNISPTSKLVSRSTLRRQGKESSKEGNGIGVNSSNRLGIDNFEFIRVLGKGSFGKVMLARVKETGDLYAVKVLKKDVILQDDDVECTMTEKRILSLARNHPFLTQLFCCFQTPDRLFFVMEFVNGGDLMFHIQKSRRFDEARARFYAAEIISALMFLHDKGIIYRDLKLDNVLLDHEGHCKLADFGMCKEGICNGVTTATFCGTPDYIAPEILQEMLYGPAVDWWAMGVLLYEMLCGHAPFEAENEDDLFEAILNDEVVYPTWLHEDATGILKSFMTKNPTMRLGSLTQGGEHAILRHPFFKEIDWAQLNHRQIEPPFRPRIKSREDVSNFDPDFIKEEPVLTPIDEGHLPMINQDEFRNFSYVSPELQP
With `C[C@@H](Oc1cc(-n2cnc3ccc(OCC4CCN(C)CC4)cc32)sc1C(N)=O)c1ccccc1Cl`, the inhibition is 5.52%.
For the compound `CCc1cccc(CC)c1/C=C/c1cncc(C(=O)NC)c1`, the inhibition was 1.99%.
Still for that read-out and setting: the value for `CS(=O)(=O)CCNCc1cc(-c2cc3c(Nc4ccc(OCc5cccc(F)c5)c(Cl)c4)ncnc3s2)cs1` was 5.83%.
In the case of `Cc1nnc(-c2ccc(C)c(-c3ccc(C(=O)NCc4ccc(Cl)cc4)cc3)c2)o1`, the inhibition was determined as 6.52%.
In the case of `CN1CCN(CCCNc2nc3ccc(Oc4ccc(NC(=O)Nc5cc(C(F)(F)F)ccc5F)cc4)cc3[nH]2)CC1`, the inhibition was 1.27%.
On to `NS(=O)(=O)c1ccc(N/N=C2\C(=O)Nc3ccc(-c4cnco4)cc32)cc1`, for which the inhibition was found to be 3.38%.
`Fc1ccc(-c2ncn(C3CCNCC3)c2-c2ccnc(Oc3ccc4c(c3)OCO4)n2)cc1`: the inhibition turned out to be 7.87%.
The same measure, in the same setting: with `COc1ccc(C2=C(N3CCc4ccccc43)C(=O)NC2=O)cc1` the figure was 2.61%.
Same read-out and setting: with `O=C1Nc2ccc(I)cc2C1=Cc1cc(Br)c(O)c(Br)c1` the figure was 5.57%.
On the same count and under the same terms, with `Fc1ccc(-c2ncn(CCCN3CCOCC3)c2-c2ccncc2)cc1` the figure was -2.71%.
On to `CN(C)CCCNc1nccc(-c2c(-c3ccc(F)cc3)nn3cc(C(F)(F)F)ccc23)n1`, for which the inhibition was determined as 6.55%.
As for `COc1cccc(/C=N/Nc2ncnc3c2cnn3-c2cccc(OC)c2)c1`, the inhibition was determined as 5.46%.
The same measure, in the same setting: with `O=C1Nc2ccccc2/C1=C/Nc1ccc(-n2cncn2)cc1` the figure was 8.55%.
Same read-out and setting: the value for `COc1cc2ncn(-c3cc(OCc4cccs4)c(C(N)=O)s3)c2cc1OC` was 4.49%.
The same measure, in the same setting: the value for `Fc1ccc(-c2nc3n(c2-c2ccncc2)CCS3)cc1` was 4.25%; that for `O=C1NC(=O)C(c2cccc(Cl)c2)=C1Nc1ccc(Cl)c(C(=O)O)c1` was 3.84%; that for `Fc1ccc(-c2ncn(C3CCNCC3)c2-c2ccnc(Oc3ccc(Oc4ccccc4)cc3)n2)cc1` was 1.53%.
For `COc1ccc(-c2ccc3c(NC(=O)C4CC4)n[nH]c3n2)cc1`, the inhibition was found to be 1.15%.
Regarding `CN(c1ccc(NC(=O)Nc2c(Cl)cccc2Cl)cc1)c1ccnc(Nc2cccc(CS(C)(=O)=O)c2)n1`, the inhibition was 1.33%.
Same read-out and setting: with `Fc1ccc(-c2ncn(C3CCNCC3)c2-c2ccnc(Oc3ccc(F)c(F)c3)n2)cc1` the figure was 3.45%; with `Cc1ccc(NC(=O)c2ccoc2)cc1-c1ccc(C(=O)NCC2CC2)cc1`, 4.75%; with `NCc1ccc(-n2c(-c3nonc3N)nc3cnccc32)cc1`, 47.1%.
The same measure, in the same setting: the value for `NC(=O)c1ccc(Oc2nccc(-c3c(-c4ccc(F)cc4)ncn3C3CCNCC3)n2)cc1` was 5.08%; that for `CCc1nccc2c1nc(-c1nonc1N)n2CC` was 4.76%; that for `CCC(=O)Nc1ccc(C)c(-c2ccc(C(=O)NCC3CC3)cc2)c1` was 5.65%.
Same read-out and setting: with `CN(C)CCOc1ccc(-c2cc(-c3ccc4c(c3)CCC4=NO)c(-c3ccncc3)o2)cc1` the figure was 0.38%; with `Nc1nccc(-c2c(-c3ccc(F)cc3)ncn2C2CCC(O)CC2)n1` (stereo not drawn), -3.17%; with `COc1ccc2cc(-c3c(-c4ccncc4)nc(-c4ccc([S+](C)[O-])cc4C)n3C)ccc2c1` (stereo not drawn), 0.16%.
On to `CCS(=O)(=O)c1ccc(OC)c(Nc2ncc(-c3cccc(-c4ccccc4F)c3)o2)c1`, for which the inhibition was -1.89%.
On the same count and under the same terms, the value for `NS(=O)(=O)c1ccc(Nc2cc(-c3ccc(O)c(F)c3)n[nH]2)cc1` was -3.29%.
Same read-out and setting: with `O=C(Nc1n[nH]c2cc(-c3cc(F)ccc3F)ccc12)C1CC1` the figure was 2.87%; with `NS(=O)(=O)c1ccc(N/N=C2\C(=O)Nc3ccc(C(=O)NCCCn4ccnc4)cc32)cc1`, 3.58%; with `CCN(CC)Cc1ccc(Nc2nccc(-c3cnn4ncccc34)n2)cc1`, 5.27%.
For the compound `COc1ccc2ncn(-c3cc(O[C@H](C)c4ccccc4Cl)c(C(N)=O)s3)c2c1`, the inhibition came to 5.09%.
